# Experimental data as given in a collection of fitness landscapes (doi:10.1016/j.celrep.2020.107928).
# In all, about 81,000 sequences were measured (“one-hybrid fitness for binding parS DNA”: median about -0.17, highest 2% from about 0.51 on). The sample as a whole holds a higher share of the highest values than the screen did.
# B1: Caulobacter ParB omega fusion; a variant is named by its letters at X, in order, B8GW30 (parent)
# chain: MESVVVGEPGMSEGRRGLGRGLSALLGEVDAAPAQAPGEQLGGSREAPIEILQRNPDQPRRTFREEDLEDLSNSIREKGVLQPILVRPSPDTAGEYQIVAGERAWRAAQRAGLKTVPIMVRELDDLAVLEIGIIENVQRADLNVLEEALSYKVLMEKFERTQENIAQTIGKSXSHVANXMRLLXLPDEVQSYLVSGELTAXHARAIAAAADPVALAKQIIEGGLSVRETEALARKAPNLSAGKSKGGRPPRVKDTDTQALESDLSSVLGLDVSIDHRGSTGTLTITYATLEQLDDLCNRLTRGI
# Variants of: B1
# Assay: one-hybrid fitness for binding parS DNA (scaled: cognate 1, non-cognate 0); higher = stronger binding
# Conditions: with parS DNA site
# Summary of the method: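 Fitness here means the log change in variant-to-wild-type read ratio between plasmids sequenced before and after selection. That scale was set so cognate equals 1 and non-cognate equals 0. The selection was a bacterial one-hybrid screen of Caulobacter ParB libraries, four specificity codons randomised, in E. coli USO carrying a HIS3 reporter with the site 19 bp from the promoter, grown 48 hours at 37°C on M9-minus-histidine with 0.1 mM IPTG and 5 mM 3-AT.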
row,Variant,one-hybrid fitness for binding parS DNA
1,LALL,≤ 0.2
2,RSFG,0.94
3,RSFK,≤ 0.2
4,RPFG,≤ 0.2
5,RDFG,≤ 0.2
6,RCFG,1.01
7,REFG,≤ 0.2
8,AKRC,≤ 0.2
9,QSGM,≤ 0.2
10,MCTL,≤ 0.2
11,TMTY,≤ 0.2
12,MHDG,≤ 0.2
13,WDTK,≤ 0.2
14,RQHA,0.57
15,NQKA,≤ 0.2
16,RQIA,0.42
17,NQHA,≤ 0.2
18,RQVA,0.486
19,RQYA,0.583
20,PQHA,≤ 0.2
21,RQKA,0.701
22,RQQA,0.548
23,RQPA,≤ 0.2

row,Variant,one-hybrid fitness for binding parS DNA
1,KQQA,≤ 0.2
2,PQTA,≤ 0.2
3,WANF,≤ 0.2
4,HAGM,≤ 0.2
5,IYPG,≤ 0.2
6,LMKM,≤ 0.2
7,TYFC,≤ 0.2
8,GSSM,≤ 0.2
9,RQRA,0.632
10,DQSA,≤ 0.2
11,RQSA,0.575
12,KQSA,≤ 0.2
13,DQRA,≤ 0.2
14,KQRA,≤ 0.2
15,DQAA,≤ 0.2
16,EQAA,≤ 0.2
17,RQFA,0.532
18,RQAA,0.571
19,FPAS,≤ 0.2
20,PFLV,≤ 0.2
21,ENLG,≤ 0.2
22,YSQA,≤ 0.2
23,QHET,≤ 0.2

row,Variant,one-hybrid fitness for binding parS DNA
1,ASIT,≤ 0.2
2,GAHR,≤ 0.2
3,MLHS,≤ 0.2
4,VETL,≤ 0.2
5,LASY,≤ 0.2
6,RCTV,≤ 0.2
7,TKMR,≤ 0.2
8,CQLA,≤ 0.2
9,NQMA,≤ 0.2
10,PQLA,≤ 0.2
11,RQLA,0.568
12,RQWA,0.544
13,RQMA,0.596
14,RQCA,0.558
15,PQMA,≤ 0.2
16,TQYS,≤ 0.2
17,HPLV,≤ 0.2
18,ANIE,≤ 0.2
19,RCYW,0.314
20,VLKR,≤ 0.2
21,HEGL,≤ 0.2
22,LRKS,≤ 0.2
23,CVSN,≤ 0.2

row,Variant,one-hybrid fitness for binding parS DNA
1,RQGA,0.563
2,CQGA,≤ 0.2
3,TVTV,≤ 0.2
4,RTNE,≤ 0.2
5,NTDT,≤ 0.2
6,RTNT,0.86
7,RTDT,0.802
8,RTDR,≤ 0.2
9,RTNR,≤ 0.2
10,MPRE,≤ 0.2
11,IDTG,≤ 0.2
12,PPTT,≤ 0.2
13,RHPH,≤ 0.2
14,PTAI,≤ 0.2
15,RLWA,0.648
16,NAWA,≤ 0.2
17,RAWA,0.598
18,DLWA,≤ 0.2
19,RWWA,0.254
20,RCWA,0.68
21,RMWA,0.634
22,RPWA,≤ 0.2
